Results filed as inconclusive are left out. A call without a number means that no potency is given here. Calls of active or inactive are those of the source. Calls follow the shape of the dose curve; as a rule, active = well fitted cell-killing curve with a large enough effect in the repeat runs; inconclusive = weak or mixed curves, or effect the other way; inactive = flat fitted curve, though single readings scatter.
assay: qHTS assay to identify small molecule that activate the aryl hydrocarbon receptor (AhR) signaling pathway - cell viability counter screen (AID 743086); conditions: HepG2-AhR-luc viability, CellTiter-Fluor, 24 h; series mostly up to 70.3 µM; also: nearly all actives have a fitted effect of over 45% in size
Excerpt: U.S. Tox21 Program National Center for Advancing Translational Sciences [NCATS] NIH Chemical Genomics Center [NCGC] U.S. Environmental Protection Agency [EPA] National Institutes of Environmental Health Sciences [NIEHS] National Toxicology Program [NTP] U.S. Food and Drug Administration [FDA] Tox21 Assay overview: The Aryl hydrocarbon Receptor (AhR), a member of the family of basic helix-loop-helix transcription factors, is crucial to adaptive responses to environmental changes. AhR mediates cellular responses to environmental pollutants such as aromatic hydrocarbons through induction of phase I and II enzymes but also interacts with other nuclear receptor signaling pathways A cell based HepG2-AhR-luc assay (HG2L7.5c1 cell line, developed by Dr. Michael S. Denison, University of California at Davis) was used to assess the activation of AhR. HepG2 (human hepatocellular carcinoma) cells were stably transfected with an Ah receptor-responsive firefly luciferase reporter gene plasmid containing 20 dioxin responsive elements and luciferase reporter gene. Increased luciferase activity can be used to identify the compounds that induce AhR activation. The cytotoxicity of the compounds screened against the HepG2-AhR-luc cell line was tested in parallel by measuring the cell viability using CellTiter-Fluor assay in the same wells.
Tox21 Assay Protocol Summary: 4000 cells in 5 uL/well were dispensed into white wall/solid bottom 1536-well plates using a Multidrop Combi (Thermo Fisher Scientific Inc., Waltham, MA) dispenser. After the assay plates were incubated at 37C for 5 h, 23 nL of compound or DMSO vehicle was transferred to the assay plates by a pintool station (Kalypsys, San Diego, CA). The plates were incubated at 37C for 24 hr. For cell viability measurement, 1 ul/well of CellTiter-Fluor reagent (Promega, Madison, WI) was added into the assay plates using a Flying Reagent Dispenser (FRD) (Aurora Discovery, CA),and then the assay plates were incubated at 37C for 30 min. The fluorescence intensity in the plates was measured using a ViewLux plate reader (PerkinElmer, Shelton, CT), followed by the addition of 4 uL of ONE-Glo Luciferase Assay reagent (Promega) using an FRD (Aurora Discovery). After the assay plates were incubated at room temperature for 30 min, luminescence intensity was measured using a ViewLux plate reader (Perkin Elmer).
Potency is read from the fitted curve at half-maximal effect.

Structure (SMILES)	Potency
O=C1CC[C@@H](C(=O)O)N1	inactive
O=[N+]([O-])C1(Br)COCOC1	inactive
COc1cc(NCc2ccc3nc(N)nc(N)c3c2C)cc(OC)c1OC	29.8 µM (active)
CCCCCCCCCCCCCCCCCC(=O)OCC(CC)CCCC (stereo not given)	inactive
CC/C=C\C/C=C\C/C=C\CCCCCCCC(=O)OCC	inactive
ClC1=C(Cl)C1(Cl)Cl	inactive
OCC(CO)n1cnc(-c2ccc(F)cc2)c1-c1ccnc(Oc2ccccc2)n1	inactive
O=S(=O)(Cl)c1c(Cl)cccc1Cl	inactive
CC(=O)OCC(C)C	inactive
CCCCCCCCCCCCCCCC(=O)OCC	inactive
C[C@@H]1C[C@H]2[C@@H]3CCC4=CC(=O)C=C[C@]4(C)[C@@]3(F)[C@@H](O)C[C@]2(C)[C@@]1(O)C(=O)COP(=O)(O)O	inactive
CCC(CO)(CO)CO	inactive
SCCc1cnccn1	inactive
O=c1[nH][nH]c(=O)c2cc([N+](=O)[O-])ccc12	inactive
CC(O)Cn1cnc2c1c(=O)n(C)c(=O)n2C (stereo not given)	inactive
CC(C)(C)S	inactive
Nc1nc2ccc(OC(F)(F)F)cc2s1	inactive
CC(CN(CCN(CC(C)OCCO)CC(C)OCCO)CC(C)OCCO)OCCO (stereo not given)	inactive
O=C1[C@@H]2[C@H]3CC[C@H](C3)[C@@H]2C(=O)N1CCCCN1CCN(c2ncccn2)CC1	inactive
CC(=O)C(C)=O	inactive

Structure (SMILES)	Potency
CCCCCCCC/C=C\CCCCCCCC(=O)OCCO	inactive
COc1ccc(/C=C/C(=O)c2ccc(OC)cc2OC)cc1	inactive
CCC(C)(C)C(=O)O	inactive
c1ccc(CNc2ncnc3c2ncn3C2CCCCO2)cc1 (stereo not given)	inactive
CC[C@H]1OC(=O)[C@H](C)[C@@H](O[C@H]2C[C@@](C)(OC)[C@@H](O)[C@H](C)O2)[C@H](C)[C@@H](O[C@@H]2O[C@H](C)C[C@H](N(C)C)[C@H]2O)[C@](C)(O)C[C@@H](C)C(=O)[C@H](C)[C@@H](O)[C@]1(C)O	inactive
COC1CCC=CO1 (stereo not given)	inactive
O=[N+]([O-])c1ccc2ncccc2c1	inactive
CC(C)N(C)C	inactive
FC(F)(F)C(F)(F)C(F)(F)C(F)(F)CCI	inactive
CCCCCCCCCCCCCC(=O)OCC(O)CO (stereo not given)	inactive
CC(C)C(=O)OCCOc1ccccc1	inactive
CC1CCCO1 (stereo not given)	inactive
CCOC(=O)c1c(N)sc2c1CCN(Cc1ccccc1)C2	inactive
CCN(Cc1cccc(S(=O)(=O)O)c1)c1ccc(C(=C2C=CC(=[N+](CC)Cc3cccc(S(=O)(=O)O)c3)C=C2)c2ccc(O)cc2S(=O)(=O)[O-])cc1	16.6 µM (active)
Cc1ccc(N(CCO)CCO)cc1	inactive
c1ccc2sc(SSc3nc4ccccc4s3)nc2c1	inactive
CSCC[C@H](NC(=O)[C@H](Cc1c[nH]c2ccccc12)NC(=O)CCNC(=O)OC(C)(C)C)C(=O)N[C@@H](CC(=O)O)C(=O)N[C@@H](Cc1ccccc1)C(N)=O	inactive
CC(=O)C(=O)CC(C)C	inactive
CCCCOC(=O)CCCCC(=O)OCCCC	inactive
CC(C)COC(=O)c1ccc(O)cc1	inactive
